# Results: article PMC11062922 (Nature Chemical Biology, 2023)
# Like-named read-outs stand apart in the source and are kept apart here.
# Legend:
# Set-up in all cases: species or system human, MV4-11 + K-562 + COLO205 + SK-N-BE2 + OVCAR-8
# PRKX = conditions: read-out: apparent Kd, n = 1
# ROCK2 = conditions: read-out: apparent Kd, n = 1
# CSNK1E = conditions: read-out: apparent Kd, n = 1
# CSNK1A1 = conditions: read-out: apparent Kd; compound concentrations: 100 nM and 1000 nM (sheet 'Samples'), CATDS: 4.67055815056669E-2; n = 1
# MAPK8 = conditions: read-out: apparent Kd; compound concentrations: 100 nM and 1000 nM (sheet 'Samples'), CATDS: 3.7375924419407701E-2; n = 1
# ABL1 = conditions: read-out: apparent Kd, n = 1
# ADCK1 = conditions: read-out: apparent Kd; compound concentrations: 100 nM and 1000 nM (sheet 'Samples'), CATDS: 2.5462418576412099E-2; n = 1
# EPHA2 = conditions: read-out: apparent Kd, n = 1
# EPHB2 = conditions: read-out: apparent Kd, n = 1
# EPHB4 = conditions: read-out: apparent Kd, n = 1
# HCK = conditions: read-out: apparent Kd, n = 1
# PRKAA2 = conditions: read-out: apparent Kd, n = 1
# RIOK2 = conditions: read-out: apparent Kd; compound concentrations:100 nM and 1000 nM (sheet 'Samples'); n = 1
# SRC = conditions: read-out: apparent Kd, n = 1
# YES1 = conditions: read-out: apparent Kd, n = 1
# TNIK = conditions: read-out: apparent Kd; compound concentrations: 100 nM and 1000 nM (sheet 'Samples'), CATDS: 3.2855545776320001E-2; n = 1
# PHKG2 = conditions: read-out: apparent Kd; compound concentrations: 100 nM and 1000 nM (sheet 'Samples'), CATDS: 8.5028793142563602E-3; n = 1
# PTK6 = conditions: read-out: apparent Kd; compound concentrations: 100 nM and 1000 nM (sheet 'Samples'), CATDS: 9.7207770515578794E-3; n = 1
# [1] = compound concentrations:100 nM and 1000 nM (sheet 'Samples')
structure (smiles),measurement,setting,value
CCn1c(-c2nonc2N)nc2c(C#CC(C)(C)O)nc(OC[C@@H](N)c3ccccc3)cc21 [GSK938890A],potency estimated from few doses,"PRKX; compound concentrations: 100 nM and 1000 nM (sheet 'Samples'), CATDS: 0.16139090072401199",36.6 nM
same,potency estimated from few doses,"ROCK2; compound concentrations: 100 nM and 1000 nM (sheet 'Samples'), CATDS: 5.36427183140821E-2",1160 nM
Cl.ON=C1CCc2cc(-c3nc(C4CCNCC4)[nH]c3-c3ccncc3)ccc21 [SB-614067-R],potency estimated from few doses,CSNK1E; [1],1190 nM
COc1cccc2c(-c3ccncc3)c(-c3ccc(F)cc3)nn12 [GW468513X],potency estimated from few doses,CSNK1A1,666 nM
same,potency estimated from few doses,"CSNK1E; compound concentrations: 100 nM and 1000 nM (sheet 'Samples'), CATDS: 8.4108879944504403E-2",140 nM
same,potency estimated from few doses,MAPK8,1750 nM
CN(c1ccc(NC(=O)N2CCN(CCCN3CCOCC3)CC2)cc1)c1ccnc(Nc2ccc(CS(C)(=O)=O)cc2)n1.Cl [GW830899A],potency estimated from few doses,"ABL1; compound concentrations: 100 nM and 1000 nM (sheet 'Samples'), CATDS: 2.13093198764688E-2",1300 nM
same,potency estimated from few doses,ADCK1,867 nM
Fc1ccc(-c2c(-c3ccncc3)[nH]c3cccnc23)cc1 [RO1153853-000],potency estimated from few doses,"CSNK1E; compound concentrations: 100 nM and 1000 nM (sheet 'Samples'), CATDS: 9.9990073063758705E-2",274 nM
NCCNS(=O)(=O)c1ccc(-c2ccnc3[nH]ccc23)cc1 [GSK977617A],potency estimated from few doses,ABL1; [1],681 nM
same,potency estimated from few doses,EPHA2; [1],441 nM
same,potency estimated from few doses,EPHB2; [1],189 nM
same,potency estimated from few doses,EPHB4; [1],171 nM
same,potency estimated from few doses,HCK; [1],765 nM
same,potency estimated from few doses,PRKAA2; [1],721 nM
same,potency estimated from few doses,PRKX; [1],487 nM
same,potency estimated from few doses,RIOK2,1170 nM
same,potency estimated from few doses,ROCK2; [1],97.3 nM
same,potency estimated from few doses,SRC; [1],589 nM
same,potency estimated from few doses,YES1; [1],518 nM
CCn1c(-c2nonc2N)nc2c(C#CCN)ncc(OCCCN)c21.O=C(O)C(F)(F)F [GSK561866B],potency estimated from few doses,"ROCK2; compound concentrations: 100 nM and 1000 nM (sheet 'Samples'), CATDS: 8.7160231406383598E-2",858 nM
CCn1c(-c2nonc2N)nc2c(-c3ccccc3)ncc(OCCCN)c21.CCn1c(-c2nonc2N)nc2c(-c3ccccc3)ncc(OCCCN)c21.O=C(O)C(F)(F)F.O=C(O)C(F)(F)F [GSK260205A],potency estimated from few doses,"CSNK1E; compound concentrations: 100 nM and 1000 nM (sheet 'Samples'), CATDS: 3.6163147578600598E-2",706 nM
same,potency estimated from few doses,TNIK,950 nM
Clc1cc(Cl)cc(Nc2ccnc(Nc3cc(Cl)cc(Cl)c3)n2)c1 [GSK175726A],potency estimated from few doses,"ABL1; compound concentrations: 100 nM and 1000 nM (sheet 'Samples'), CATDS: 2.5998529843594201E-2",83.2 nM
same,potency estimated from few doses,"EPHA2; compound concentrations: 100 nM and 1000 nM (sheet 'Samples'), CATDS: 3.0586231323348499E-2",64 nM
same,potency estimated from few doses,"EPHB2; compound concentrations: 100 nM and 1000 nM (sheet 'Samples'), CATDS: 1.9895433949459099E-2",134 nM
same,potency estimated from few doses,"EPHB4; compound concentrations: 100 nM and 1000 nM (sheet 'Samples'), CATDS: 2.29851767560591E-2",103 nM
same,potency estimated from few doses,"HCK; compound concentrations: 100 nM and 1000 nM (sheet 'Samples'), CATDS: 1.3478571983596799E-2",316 nM
same,potency estimated from few doses,PHKG2,1680 nM
same,potency estimated from few doses,"PRKAA2; compound concentrations: 100 nM and 1000 nM (sheet 'Samples'), CATDS: 1.07442997812795E-2",618 nM
same,potency estimated from few doses,"PRKX; compound concentrations: 100 nM and 1000 nM (sheet 'Samples'), CATDS: 1.0278626389666701E-2",722 nM
same,potency estimated from few doses,PTK6,894 nM
same,potency estimated from few doses,"SRC; compound concentrations: 100 nM and 1000 nM (sheet 'Samples'), CATDS: 2.4757216834404398E-2",90.3 nM
same,potency estimated from few doses,"YES1; compound concentrations: 100 nM and 1000 nM (sheet 'Samples'), CATDS: 2.3154900781863899E-2",101 nM
